This passage reports outcome results from PubChem BioAssay AID618 (Sanford-Burnham Center for Chemical Genomics, 2007).

Hit rate of the full screen: of about 87,000 compounds, about 540 (0.62%) were called active. The rule behind the calls is not given here. The entries come from a sample that favours actives as a whole. Results with a measured potency or affinity are listed apart.

This assay can be described thus: inhibitors of MT1-MMP promoter transcription, cell-based, luciferase reporter, luminescence (AID 618).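 Note: actives suppress MT1-MMP promoter-driven transcription so potencies describe inhibitors.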 The following applies: MT1-MMP promoter luciferase reporter cells.
As for `CCOC(=O)c1c(NC(=O)Cc2cccs2)sc2c1CCCC2`, the outcome was inactive.

Turning to `Cc1cccc(N2CCN(C(=O)c3ccc(CS(=O)(=O)c4ccccc4C)o3)CC2C)c1` (stereo unspecified), the call was active.

With `COCCn1c(C)cc(C(=O)CSc2ncn[nH]2)c1C`, the call was inactive.

For `Cc1ccc(/C=C/C(=O)c2ccccc2)cc1`, the call was inactive.

`c1ccc(-c2noc(C3CCCCC3)n2)nc1`: the compound was called inactive.

Consider `COC(=O)N1[C@H](C)C=C[C@]1(Cc1ccccc1)C(=O)O`, for which the compound was classed as active.

Turning to `CC1=CC(C)(C)N(S(=O)(=O)c2ccc(C)cc2)c2cc(C)ccc21`, the compound was classed as active.

With `CNC(=O)CCc1nc(-c2ccc(C(C)(C)C)cc2)no1`, the compound was classed as inactive.

On to `CCOC(=O)Cc1csc(SCC(=O)Nc2sc3c(c2C(N)=O)CCC3)n1`, for which the outcome was inactive.

Take `Nc1cccc(-c2nc3ccccc3s2)c1`: the outcome was inactive.

As for `Cc1oc(-c2ccccc2)cc1C(N)=O`, the call was inactive.

Consider `COc1ccc(/C=N/n2cnnc2SCc2ccccc2)cc1`, for which the compound was called inactive.

As to `CCOC(=O)c1[nH]c(C)c(C(=O)Nc2ccccc2C)c1C`, the outcome was active.

Consider `COc1ccc(C(=O)Nc2ccccn2)cc1`, for which the outcome was inactive.

`CCOC(=O)c1ccc(NC(=O)CN2CCN(CCN=CC3=C(O)CC(C)(C)CC3=O)CC2)cc1`: the compound was classed as inactive.

Turning to `CN1CCN(CCCN2c3ccccc3Sc3ccc(C(F)(F)F)cc32)CC1`, the compound was classed as inactive.

As to `CC1CC(C)CN(C(=O)CSc2nnc(-c3ccc(Cl)cc3)o2)C1` (stereo unspecified), the compound was called inactive.

Turning to `Cc1ccc2[nH]c(-c3ccccc3)cc(=O)c2c1`, the compound was called active.

As to `COc1ccc(CN2CC(C(=O)NCc3ccc4c(c3)OCO4)CC2=O)cc1` (stereo unspecified), the outcome was inactive.

Regarding `O=C(Nc1ccc(N2CCOCC2)cc1)c1cnsn1`, the compound was classed as active.

As to `Cc1onc(-c2ccccc2)c1C(=O)Nc1ccccc1N1CCOCC1`, the outcome was inactive.

As for `C=CCN1C(=NC(=O)CCCC(=O)O)SC2CS(=O)(=O)CC21` (stereo unspecified), the compound was classed as inactive.

For the compound `COc1ccc(S(=O)(=O)n2nc(OC(=O)C3CCCCC3)cc2N)cc1`, the call was inactive.

Regarding `O=C1CCC([N+](=O)[O-])C(c2ccccc2Cl)N1` (stereo unspecified), the result was inactive.

For `CCc1nn(C(C)C(=O)NCCN2CCN(c3cccc(C)c3C)CC2)c(=O)c2cc3occc3n12` (stereo unspecified), the call was inactive.

As for `CCc1nn2cc(-c3ccccc3)nc2s1`, the call was active.

For `Brc1ccc(-c2nc(-c3ccccc3)no2)o1`, the result was inactive.

Regarding `Nc1nc(-c2ccc(Cl)cc2)cn1N`, the result was inactive.

On to `Cn1c(SCc2cnc(-c3ccccc3)s2)nnc1C1COc2ccccc2O1` (stereo unspecified), for which the compound was called inactive.

As to `CCCCOC(=O)c1ccc(NC(=O)CSc2nncn2C)cc1`, the result was active.

In the case of `O=c1ccc2ccc(OCc3nnc(-c4ccccc4Br)o3)cc2o1`, the outcome was inactive.

For `CCOC(=O)CNC(=O)c1cn(CC(C)C)c(=O)c2cc(OC)c(OC)cc12`, the outcome was inactive.

With `COc1ccc(-c2nc(-c3ccncc3)no2)cc1OC`, the outcome was inactive.

Turning to `O=C(Oc1ccnc2cc(Cl)ccc12)N1CCOCC1`, the call was inactive.

Regarding `O=C(Cn1nc(-c2ccccc2F)ccc1=O)NCc1ccc2c(c1)OCO2`, the result was inactive.

Take `CC1=CC(C)(C)Nc2ccc(OC(=O)CN3C(=O)C4CCCCC4C3=O)cc21` (stereo unspecified): the compound was classed as inactive.

For `Cc1ccc2nc3sc(C(=O)N4CCOCC4)c(N)c3cc2c1`, the call was active.

`COC(=O)N1CC=CC1(C)C(=O)NCC1CC1` (stereo unspecified): the compound was called inactive.

With `Cc1ccc(C)c(N(CC(=O)NC2CCCCC2)C(=O)CCC(=O)Nc2ccccn2)c1`, the result was inactive.

Take `c1ccc(CN2CCN(c3nc4ccccc4c4ccccc34)CC2)cc1`: the outcome was inactive.

On to `N#CC1=C(N)Oc2cc(N)ccc2C1c1ccc(F)cc1` (stereo unspecified), for which the outcome was inactive.

On to `CC(=O)Oc1ccc2oc(C)c(C(=O)N3CCOCC3)c2c1`, for which the call was inactive.

As for `COc1ccc(N2CCN(C(=O)CCNS(=O)(=O)c3cccs3)CC2)cc1`, the compound was called inactive.

With `Cc1cccc(OCCn2c(=O)sc3ccccc32)c1`, the result was inactive.

Consider `COc1cccc(-n2nnc3c(=O)n(Cc4c(F)cccc4Cl)cnc32)c1`, for which the compound was classed as inactive.

For `COc1ccc(CCNc2nnc(Sc3nnnn3-c3ccccc3)s2)cc1OC`, the result was active.

For the compound `Nc1ccc(-c2nc3ccccc3[nH]2)cc1`, the compound was called inactive.

As to `Fc1ccccc1-c1nc(-c2ccccc2)no1`, the compound was classed as inactive.

On to `CC(=O)c1c(C)nn(C(=O)N2CCOCC2)c1C`, for which the call was inactive.

As to `COc1cc(C(=O)N2CCN(c3cccc(C)c3C)CC2)cc(OC)c1OC`, the outcome was active.

Take `COc1cc(/C=N/O)ccc1OCc1ccc(C(=O)O)cc1`: the compound was classed as active.

As for `COc1cccc(-c2cc(C(=O)N3CCCCCC3)no2)c1`, the result was inactive.

On to `CCCCCOC(=O)CSc1n[nH]c(=O)[nH]c1=O`, for which the outcome was inactive.

Consider `CC1(C)CC(=O)C2=C(C1)OC1=C(C(=O)CC(C)(C)C1)C2c1ccc(O)cc1O`, for which the call was active.

For `CCC1=C/C(=C/N(C)c2ccccc2)C(=O)S1`, the result was inactive.

For `CCCCOC(=O)Nc1ccc(C(N)=O)cc1`, the compound was called inactive.

Regarding `COC(=O)CNC(=O)[C@@]1(C)C=C[C@@H](Cc2ccccc2)N1C(=O)OC`, the outcome was active.

Turning to `C/C(N)=C(/C#N)C(=O)COC(=O)COc1ccc(Cl)cc1`, the call was inactive.

Consider `Cc1ccc(NC(=O)c2ccc(S(=O)(=O)N3CCCC3)cc2)cc1`, for which the compound was called inactive.

Regarding `O=C(CSCCO)Nc1ccc(C2CCCCC2)cc1`, the outcome was inactive.

As for `Cc1nn(C)c(C)c1S(=O)(=O)N1CCC(C(=O)NCC2COc3ccccc3O2)CC1` (stereo unspecified), the compound was called inactive.

Consider `COC(=O)[C@@H]1C[C@@H]2CC[C@@H](O)C[C@@H]2N1Cc1ccc(-c2ccccc2)cc1`, for which the compound was classed as inactive.

Turning to `COc1ccc(CCn2c(C)cc3c(c2=O)C(c2ccc4c(c2)OCO4)C(C#N)=C(N)O3)cc1OC` (stereo unspecified), the outcome was inactive.

In the case of `Cc1cc(N2CC34C=CC(O3)C(C(=O)O)C4C2=O)no1` (stereo unspecified), the compound was called inactive.

Regarding `CCCCC(=O)Nc1ccc2oc(-c3ccncc3)nc2c1`, the outcome was inactive.

Turning to `O=C(CN1CCN(c2ccccc2)CC1)Nc1ccccc1C(F)(F)F`, the outcome was inactive.

Consider `CC(C)NC(=O)c1c2c(nc3ccccc13)CCCC2`, for which the outcome was inactive.

With `CSc1cc(-c2ccccc2)n(Cc2ccccc2Cl)c(=O)c1C#N`, the compound was called active.

Regarding `C/C(=N/NC(=O)c1cc(C(C)C)[nH]n1)c1cccs1`, the outcome was inactive.

For the compound `O=C(NCc1ccco1)C(c1ccccc1)N(C(=O)Cc1cccs1)c1ccccc1` (stereo unspecified), the result was inactive.

In the case of `COc1cc(OC)cc(-c2nc3ccccc3s2)c1`, the call was inactive.

Turning to `Cc1ccc(C(=O)c2nocc2C(=O)c2cccs2)cc1`, the call was inactive.

Turning to `COc1ccc(NC(=O)c2cc(OC)c(OC)c(OC)c2)cn1`, the call was inactive.

As for `CCOC(=O)N1CCN(CCC(=O)Nc2ccccc2OC)CC1`, the result was inactive.

For `Cc1ccc2nc(-c3ccccn3)oc2c1`, the result was inactive.

On to `Cc1ccc(N(C(C)C(=O)N2CCC(C)CC2)S(C)(=O)=O)cc1C` (stereo unspecified), for which the compound was called inactive.

In the case of `Cc1nn2cc(-c3ccc(-c4ccccc4)cc3)nc2s1`, the call was active.

For `COc1cc(NC(=O)CN(c2ccc(C)cc2)S(=O)(=O)c2c(C)nn(C)c2C)cc(OC)c1`, the outcome was inactive.

Consider `CCCCCOc1ccc(Br)cc1/C(C)=N/NC1=NCCN1`, for which the call was active.

For the compound `O=C1CCC(C(=O)OCc2c(Cl)cccc2Cl)N1` (stereo unspecified), the compound was called inactive.

For `O=C(Nc1ccccc1C(=O)NCCCn1ccnc1)c1ccccc1`, the result was inactive.

For the compound `COc1cccc(CN2C(=O)c3ccccc3C2C(=O)NCC2CCCO2)c1` (stereo unspecified), the compound was classed as inactive.

Turning to `COc1ccccc1N1CCN(C(=O)CSc2nc(-c3ccco3)cc(C(F)(F)F)n2)CC1`, the outcome was inactive.

For the compound `COc1ccccc1CC(=O)N1CCN(c2cccc(C(F)(F)F)c2)CC1`, the compound was classed as inactive.

In the case of `COc1ccccc1-c1nnc(SCC(=O)O)n1C`, the compound was called inactive.

Turning to `NC(=O)C1(N2CCCCC2)CCN(c2nc(-c3ccccc3)cs2)CC1`, the compound was classed as inactive.

Consider `Cc1nnc(SCC(=O)c2cc(C)n(C3CC3)c2C)s1`, for which the result was inactive.

`CCCC(=O)Nc1c(-c2cccs2)c(=O)c2ccccc2n1CC`: the compound was called inactive.

As for `Clc1ccc(OCc2nc(-c3ccccn3)no2)c(Br)c1`, the compound was called inactive.

As for `CCOC(CNC(=O)c1cccn2c(=O)c3cc(Cl)ccc3nc12)OCC`, the call was inactive.

In the case of `FC(F)(F)c1cc(-c2ccco2)nc(-n2nnc3ccccc32)n1`, the result was inactive.

Consider `CC(=O)N(Cc1ccc(F)cc1)C1=C(NCc2ccccc2)C(=O)c2ccccc2C1=O`, for which the compound was classed as active.

As to `Brc1ccc(-c2nc(N/N=C/c3cccnc3)c3ccccc3n2)cc1`, the outcome was inactive.

Consider `COc1ccc(Nc2nc(N3CCCC3)c3ccccc3n2)cc1`, for which the call was inactive.

Take `O=C(CSc1nnc(COc2ccc(Cl)cc2)o1)N1c2ccccc2CCc2ccccc21`: the result was active.

Take `COc1ccccc1NC(=O)COc1ccc(CO)cc1Cl`: the result was inactive.

For `COCCN1C(=O)c2ccccc2C(C(=O)NCCCN2CCCC2)C1c1c[nH]c2ccccc12` (stereo unspecified), the result was inactive.

Consider `CC(=O)N(/N=C1\Sc2ccccc2C1=O)c1ccccc1C`, for which the compound was called inactive.

With `O=C(COc1ccc(CO)cc1)Nc1ccc(F)cc1`, the compound was called inactive.

In the case of `OC(CCCCN1CCCCC1)c1ccccc1` (stereo unspecified), the call was inactive.

In the case of `CCC(=O)c1ccccc1OCCCn1cncn1`, the outcome was inactive.

Take `COC(=O)c1ccccc1NC(=O)C1CC=CCC1C(=O)O` (stereo unspecified): the compound was called inactive.

As for `Cc1ccc(-c2cc(C(=O)N/N=C/c3ccco3)[nH]n2)cc1`, the result was inactive.

Take `Cc1cc(C)cc(NC(=O)CCn2ccnc2C)c1`: the result was inactive.

`CCOC(=O)c1cc(C(=O)OCC)cc(-n2cc(O)c(C(=O)OCC)n2)c1`: the compound was classed as inactive.

For the compound `CCCN1Cc2cccc(C(=O)NCc3ccc4c(c3)OCO4)c2C1=O`, the outcome was inactive.

Consider `Brc1cccc(-c2nc(-c3ccncc3)no2)c1`, for which the outcome was inactive.

Consider `O=C(NNC(=O)c1ccc(SCC2CCCO2)c([N+](=O)[O-])c1)c1ccc(F)cc1` (stereo unspecified), for which the call was inactive.

With `Cc1csc(NC(=O)c2cc3c(s2)CCCCC3)n1`, the result was inactive.

Regarding `COC(=O)c1c(O)c2ccccc2[nH]c1=O`, the call was inactive.

Consider `Cc1ccc(NC(=O)c2cc(C)on2)cc1`, for which the outcome was inactive.

Consider `Cc1cccc(-c2c3c(=O)n(C)c(=O)n(C)c3c3c(C)cc(C)nn23)c1`, for which the result was inactive.

Turning to `COc1ccc2nc(-c3cccc(N)c3)[nH]c2c1`, the compound was called inactive.

On to `COc1ccc(N2CCN(C(=O)c3ccc(CS(=O)(=O)c4ccc(OC)cc4)o3)CC2)cc1`, for which the result was inactive.

In the case of `CCOC(=O)C1CCN(C(=O)CN(c2cccc(C(F)(F)F)c2)S(C)(=O)=O)CC1`, the result was inactive.

For the compound `O=C(O)c1ccccc1C(=O)N1CCN(c2cccc(Cl)c2)CC1`, the call was inactive.
